Data reported in PMC4336329 (PLoS ONE, 2015).
The whole screen tested about 310,000 compounds, of which about 14,000 (4.5%) showed an effect of 50% or more. The effect is printed as a negative number. Many of the other results were omitted from the sample, so strong results are more common in it than they were.

Target: human ether-à-go-go-related gene (hERG) potassium channel (human, UniProt Q12809)
Assay: primary screen, population patch clamp on CHO cells stably expressing hERG; higher = less effect of the substance
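Also: peak tail current of the secondary pulse compared with the same well before compound.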

human ether-à-go-go-related gene (hERG) potassium channel, sequence (Q12809 whole entry, looked up): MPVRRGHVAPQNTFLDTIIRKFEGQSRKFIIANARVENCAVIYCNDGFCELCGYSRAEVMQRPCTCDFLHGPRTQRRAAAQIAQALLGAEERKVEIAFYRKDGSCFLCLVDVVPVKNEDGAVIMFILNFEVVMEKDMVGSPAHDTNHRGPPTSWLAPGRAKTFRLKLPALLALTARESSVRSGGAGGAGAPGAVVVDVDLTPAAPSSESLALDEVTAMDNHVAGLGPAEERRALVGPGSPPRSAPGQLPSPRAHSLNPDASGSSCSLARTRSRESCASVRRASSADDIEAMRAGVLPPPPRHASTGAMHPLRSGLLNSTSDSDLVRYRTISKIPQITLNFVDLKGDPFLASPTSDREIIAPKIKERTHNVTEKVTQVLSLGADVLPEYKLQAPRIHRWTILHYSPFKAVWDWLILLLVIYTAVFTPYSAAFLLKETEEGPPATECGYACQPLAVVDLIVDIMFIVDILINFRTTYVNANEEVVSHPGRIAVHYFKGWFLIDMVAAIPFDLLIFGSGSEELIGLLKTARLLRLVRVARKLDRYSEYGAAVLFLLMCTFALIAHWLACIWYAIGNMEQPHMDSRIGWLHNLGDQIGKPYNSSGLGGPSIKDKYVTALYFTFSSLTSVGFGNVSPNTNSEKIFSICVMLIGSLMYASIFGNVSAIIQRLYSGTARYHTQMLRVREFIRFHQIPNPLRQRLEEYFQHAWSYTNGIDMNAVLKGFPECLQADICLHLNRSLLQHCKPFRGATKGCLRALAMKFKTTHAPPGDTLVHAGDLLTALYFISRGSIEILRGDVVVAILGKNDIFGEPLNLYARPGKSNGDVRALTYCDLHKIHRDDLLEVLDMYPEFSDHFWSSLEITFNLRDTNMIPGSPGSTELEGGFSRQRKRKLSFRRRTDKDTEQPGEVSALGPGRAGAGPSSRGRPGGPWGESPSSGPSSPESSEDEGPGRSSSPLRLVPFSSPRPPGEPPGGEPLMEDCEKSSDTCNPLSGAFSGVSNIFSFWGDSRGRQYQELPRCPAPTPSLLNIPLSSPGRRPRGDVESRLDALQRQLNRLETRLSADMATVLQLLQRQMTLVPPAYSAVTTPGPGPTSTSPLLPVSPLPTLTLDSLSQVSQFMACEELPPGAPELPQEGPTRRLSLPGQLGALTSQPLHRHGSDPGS

Row | SMILES | hERG current change (%, negative = inhibition) at 10uM
1 | COc1ccc(OC)c(CN2CCC(N3CCC(C(=O)NC4CC4)CC3)CC2)c1 | -11.1%
2 | COc1cccc(CN(C)C(=O)CSCC(=O)Nc2cc(C)on2)c1OC | 11.6%
3 | O=C(NC(=S)NCCCN1CCOCC1)c1ccc(Br)cc1 | -42.9%
4 | N[C@@]12CCc3nonc3[C@]1(O)CC(c1ccccc1)=[N+]2[O-] | -0.645%
5 | CCn1c(SCC(=O)N/N=C/C(C)=C/c2ccco2)nnc1-c1ccccc1 | -55.1%
6 | CCCc1c(C(=O)N/N=C(/C)c2ccncc2)nnn1-c1nonc1N | 0.629%
7 | CCCN(CCC)CCCNC(=O)c1cc2c(-c3ccc(OC)c(OC)c3)nn(C)c2s1 | -6.94%
8 | O=C(Cc1ccccc1)Nc1scc(-c2ccccc2)c1C(=O)N1CCOCC1 | -57.4%
9 | O=C(/C=C/c1ccccc1)OCc1cnc(Cl)s1 | -6.4%
10 | Cc1cc(C(=O)NCc2cccc(Cl)c2)c2ccccc2n1 | 15.8%
11 | CCOC(=O)C1CCCN(C(=O)Cn2nc(C)n3c(cc4c(OC)cccc43)c2=O)C1 (stereo not shown) | -6.37%
12 | COc1ccc(-n2cc(-c3ccccc3)c3c(N4CCOCC4)ncnc32)cc1 | 22.5%
13 | CCCc1c(O)nc(SCC(=O)NCc2ccco2)[nH]c1=O | 27%
14 | CC1(c2ccccc2)NC(=O)N(CC(=O)Nc2nnc(C3CC3)s2)C1=O (stereo not shown) | 12.1%
15 | Cc1ccc(OCC(=O)N2CCN(C(=O)c3ccco3)CC2)cc1 | -37.7%
16 | CC(=O)c1ccc(N2CCN(C(=O)CCC(=O)Nc3ccc4nc(N5CCN(C)CC5)cc(C)c4c3)CC2)cc1 | 20.3%
17 | O=C(c1ccc(Cl)cc1Cl)N1CCC(C(=O)N2CCOCC2)CC1 | 9.99%
18 | COc1cc(C)c(CN2CCC(n3nccc3NC(=O)C3CC3)CC2)cc1C | -52.7%
19 | O=C(NCc1ccccc1F)C1CCCN(C(=O)Nc2ccccc2)C1 (stereo not shown) | 3.18%
20 | O=C(CSc1nnnn1-c1ccccc1)NCC1(N2CCCCC2)CCCCC1 | -62.3%
21 | Clc1ccc(N2CCN(/N=C/c3cccnc3)CC2)cc1 | -1.21%
22 | N#Cc1ccc(CN2CCN(C(=O)c3cc(Cl)c4c(c3)OCCO4)CC2)cc1 | -67.7%

Row | SMILES | hERG current change (%, negative = inhibition) at 10uM
23 | COc1ccccc1CN1CCCCC1C(=O)O (stereo not shown) | 9.48%
24 | O=C(CCC1CCCN(Cc2cccc3c2OCO3)C1)NCc1ccc(F)c(F)c1 (stereo not shown) | -74.4%
25 | Cc1ccnc(NC2CCCCC2)c1 | 20.4%
26 | Cc1ccc(S(=O)(=O)N2CCN(C(=O)CCOc3cc(C)ccc3C)CC2)cc1 | -32.8%
27 | Cc1cc(C)cc(OCC(=O)O/N=C(\N)Cc2ccc([N+](=O)[O-])cc2)c1 | -2.56%
28 | O=c1oc2ccc(C#CC3(O)CCCCC3)cc2cc1-n1cc(C2(O)CCCCC2)nn1 | 24.7%
29 | COc1ccccc1C(=O)Nc1nc(N)n(-c2ccccc2)n1 | 13.8%
30 | O=C(CN1CCCC1)Nc1sc2c(c1C(=O)Nc1ccc(Br)cc1)CCC2 | -1.29%
31 | Cn1c(CC(=O)Nc2ccccc2F)nnc1SCC(=O)Nc1nccs1 | 18.6%
32 | CCOc1cc(C(=O)N2CCC(CC3CC(c4ccccc4)=NO3)(C(=O)NCc3ccc(OC)cc3)CC2)cc(OCC)c1OCC (stereo not shown) | -8.88%
33 | COc1ccc(-c2[nH]c3ccccc3c2SCCNC(=O)c2cc3ccccc3oc2=O)cc1 | -0.175%
34 | COc1cc(OC)c(N2CC34C=CC(O3)C(C(=O)O)C4C2=O)cc1Cl (stereo not shown) | 4.99%
35 | Cc1ccc(-n2c3c(cc(C(=O)NCc4ccco4)c2=O)C(=O)CCC3)cc1 | -53.8%
36 | Cc1ccc(OCC(O)CN2CCN(CC(O)COc3ccc(C)cc3)CC2)cc1 (stereo not shown) | -63.9%
37 | CCN(CC)CCn1c(=S)[nH]c2ncccc2c1=O | -20.5%
38 | C[C@H](NC(=O)c1cc2c([nH]c3ccccc32)c(-c2ccccc2)n1)C(=O)O | 11.8%
39 | CCOC(=O)C1(CC2CC2)CCN(Cc2cnc(N(C)C)s2)CC1 | -22.1%
40 | Cc1ccc(NC(=O)CSc2nc(=O)n(CCCN3CCOCC3)c3c2CCCC3)c(C)c1 | -36.7%
41 | CC(C)C(=O)Nc1sc2c(c1C#N)CCCCC2 | 9.53%
42 | O=C(O)CCc1ccc(-c2cccs2)n1NC(=O)c1cccs1 | 22.3%
43 | Cc1nc2scc(C)n2c(=O)c1S(=O)(=O)NCC1CCN(Cc2ccc(Cl)cc2)CC1 | -50.1%
44 | O=C(NCC(c1ccco1)N1CCc2ccccc21)c1ccc([N+](=O)[O-])cc1 (stereo not shown) | -18.3%

Row | SMILES | hERG current change (%, negative = inhibition) at 10uM
45 | COc1ccc(SC[C@H](Cc2ccccc2)N2CCN(C)CCC2=O)cc1 | -52.2%
46 | COc1ccc(OCC(=O)Nc2ccccc2Cl)cc1 | 13.7%
47 | Cc1ccc2c(c1)C1CN(C)CCC1N2C(=O)COc1ccccc1F (stereo not shown) | -4.18%
48 | COC(=O)c1ccccc1NC(=O)COc1ccc(S(=O)(=O)N2CCCC2)cc1C | 8.37%
49 | CCN(CC)CCC(c1ccc(N(C)C)cc1)c1c(OC)cc(OC)c2ccc(=O)oc12 (stereo not shown) | -11.7%
50 | COc1ccc(C(=O)NCc2nnc(SCC(=O)N3CCOCC3)o2)cc1OC | 13.7%
51 | COc1ccc(Cl)cc1NC(=O)CN(C)C(=O)CCNC(=O)c1ccccc1OC | -9.08%
52 | Cc1ccc(NC(=O)COC(=O)COc2cccc3c2OC(C)(C)C3)cc1C | -13.9%
53 | CNC(=O)CNC(=O)Nc1ccc(Cl)c(Cl)c1 | 9.11%
54 | NC(=S)N=Nc1c(O)n(CCCl)c2ccc(Br)cc12 | -27.4%
55 | CN(C(=O)C1CCC(=O)N(CCc2ccc(Cl)cc2)C1)C1CCOCC1 (stereo not shown) | 10.7%
56 | OCCOCCn1c(C2CCCN2c2nc(-c3ccc(F)cc3)cs2)nc2cc(C(F)(F)F)ccc21 (stereo not shown) | -75.1%
57 | O=S(=O)(NC1CCCCC1N1CCCCC1)c1ccc(Cl)cc1 (stereo not shown) | -5.16%
58 | O=C(Cn1cc(C(=O)C2CC2)c2ccccc21)NCc1ccccc1 | 3.43%
59 | CC(=O)Nc1ccc(S(=O)(=O)NCCC(=O)OCc2ccc([N+](=O)[O-])cc2)cc1 | -57.4%
60 | C/C=C(\C)CN1CCCC(CO)(Cc2ccccc2)C1 (stereo not shown) | 10.4%
61 | CCc1cc(S(=O)(=O)N2CCN(C(=O)c3ccco3)CC2)ccc1OC | 1.76%
62 | COCCSc1nnc(NC(=O)c2cc(C(=O)OC)cc([N+](=O)[O-])c2)s1 | 11.4%
63 | Cc1c(C(=O)N2CCN(c3ccccn3)CC2)sc2ncnc(N3CCN(c4ccccc4)CC3)c12 | -32.8%
64 | Cc1ccc(C)n1CCN1CCN(C(=O)c2ccc(Cl)cc2)CC1 | -50.3%
65 | CCOC(=O)CSc1nc2sc3c(c2c(=O)n1-c1ccc(OCC)cc1)CCN(C)C3 | -53.9%
66 | CCOC(=O)c1cc(-c2ccccc2)sc1NC(=O)COC(=O)c1cccc(S(N)(=O)=O)c1 | 10.2%

Row | SMILES | hERG current change (%, negative = inhibition) at 10uM
67 | N#Cc1ccc(CN2CCN(C(=O)c3ccccc3)CC2)c(Cl)c1 | -33.2%
68 | CC(C)N(C(=O)Nc1ccc2nsnc2c1)C(C)C | 0.592%
69 | Nc1nc2ccc(NC(=O)c3ccco3)cc2s1 | 11.7%
70 | CC(=O)Nc1cccc(NC(=O)c2cccc(OCc3ccccc3)c2)c1 | 10.6%
71 | Cc1nc2ccccn2c(=O)c1CCN1CCC(C(=O)c2ccc(F)cc2)CC1 | -73.3%
72 | O=C(O)C(=O)O.OC(CNCCc1ccc(Cl)cc1Cl)COc1ccccc1 (stereo not shown) | -25.7%
73 | CC(=O)Nc1ccc(N/C(N)=N/c2nc(C)cc(C)n2)cc1 | 14%
74 | O=C(C1=NN[C@@H]2C(=O)N(Cc3ccccc3)C(=O)[C@H]12)c1ccc([N+](=O)[O-])cc1 | -50.2%
75 | CC(=O)Nc1ccc(-c2sc(Nc3ccccc3)n[n+]2C)cc1.[Cl-] | 27.5%
76 | CN(/N=C/c1ccc(N(C)C)cc1)C1=NS(=O)(=O)c2ccccc21 | 20.6%
77 | CN(C)S(=O)(=O)c1cc(NC(=O)CN2CCOCC2)ccc1Cl | 17.7%
78 | Cc1ccc(C)c2[nH]c(=O)c(CN(Cc3cccnc3)C(=S)NCc3ccco3)cc12 | -61.1%
79 | O=C(COc1ccc(Cl)cc1)NCCNC(=O)c1cnccn1 | 5.3%
80 | COc1ccc(/C=N/NC(=O)c2ccc(O)cc2)cc1CN1CCCc2ccccc21 | 0.817%
81 | Cl.O=C(CCN1CCOCC1)c1ccccc1 | 3.53%
82 | COc1ccc(S(=O)(=O)N2CCN3CCCC3C2)cc1 (stereo not shown) | 22.7%
83 | O=C(/C=C/c1ccc(NC(=O)c2ccccc2-c2ccccc2C(=O)O)cc1)c1ccccc1 | 25.7%
84 | CCN1CCN(S(=O)(=O)c2ccc(Cl)c(C(=O)Nc3ccccc3N3CCCCC3)c2)CC1 | 12.8%
85 | O=C(Nc1nccs1)c1ccc(Cl)cc1[N+](=O)[O-] | -9.1%
86 | Cc1ccc(-n2cc(CN3CCC(O)(c4ccccn4)CC3)c(-c3ccc(F)cc3)n2)cc1 | -56.7%
87 | COc1cccc(-c2nc(N3CCN(c4ccccc4)CC3)c3ccccc3n2)c1O | 0.912%
88 | Cc1ccc(-n2c3c(cc(C(=O)NCc4ccco4)c2=O)C(=O)CC(C)(C)C3)cc1 | -6.38%
